The whole screen tested about 200,000 compounds, of which about 18,000 (9%) were called active. No stated cut-off is given here; in the data, active means inhibition above about 50%; inactive means the rest. What follows is part of a selection rich in actives, with near analogues and random picks from the rest.

Usually inhibition stands for the relative decrease from the control value, in per cent.

This assay in a line: Leishmania major promastigote growth inhibition, primary screen (AID 1063).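 Further: promastigotes grown with compound for 44 hours at 28 °C.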 To be noted: Leishmania major promastigotes, resazurin fluorescence viability; at 10 µM; stronger effect = higher value. On the technique in general: The colour change of resazurin is a common sign of viable cells or microbes.
Take `CCN(c1ccccc1)S(=O)(=O)c1ccc2[nH]c(=O)[nH]c2c1`: the inhibition was -5.33% (inactive).
As to `CC(Nc1nc(N2CCOCC2)nc2ccccc12)c1ccccc1` (stereo not drawn), the inhibition was 54.2% (active).
Under `COc1ccc2nc(Nc3nc4ccc(NC(C)=O)cc4s3)sc2c1` stands 6.91% (inactive); under `O=c1[nH]c(CN2CCOCC2)nc2scc(-c3ccccc3)c12`, -8.93% (inactive).
As to `COc1ccc(NC(=O)CN2C(=O)CSC2=O)cc1`, the inhibition was -6.2% (inactive).
Next, `CC12CN(NC(=O)c3ccc(Cl)cc3)C3(C#N)CC1CCC23C` (stereo not drawn): 7.74% (inactive); `Cc1cccc(N2Cc3ccccc3C2=NC(=O)c2ccc(Cl)nc2)c1`: 4.02% (inactive).
Turning to `CCN1/C(=C/c2ccc3ccc(C)cc3[n+]2CC)Sc2ccccc21`, the inhibition is 100% (active).
Next, `O=C(CSCC(=O)Nc1cccc([N+](=O)[O-])c1)Nc1ccccc1`: 4.18% (inactive); `S=c1[nH]nc(NCCc2ccccc2)s1`: -6.01% (inactive); `COc1ccc(OCCCn2cccc2/C=C2/C(=N)N3OC(C)=CC3=NC2=O)cc1`: 21.9% (inactive).
Under `CCCCNC(=S)N/N=C1\CCCCc2ccccc21` stands 97.5% (active).
For `COc1ccc(C/C(C)=N/NC(=O)c2ccncc2)cc1`, the inhibition was -6.69% (inactive).
For `C=CCN(C(=O)c1cc(C)cc(C)c1)C1(C(=O)Nc2ccccc2)CCN(C(C)C)CC1`, the inhibition is 6.23% (inactive).
For the compound `O=C(/C=C/c1ccco1)Nc1ccc(Oc2ccccc2)cc1`, the inhibition was 99.6% (active).
With `Cc1ccnc(NC(=O)CCC(=O)N(CC(=O)NCCc2ccccc2)Cc2cccs2)c1`, the inhibition is -4.68% (inactive).
`NS(=O)(=O)c1ccc(NC(=S)NC(=O)c2cccc(Br)c2)cc1`: the inhibition is 1.9% (inactive).
For the compound `COC(=O)C(C)NC(=O)COc1ccc2ccccc2c1` (stereo not drawn), the inhibition is 9.52% (inactive).
For the compound `Brc1cc(/C=N/n2cnnc2)oc1Br`, the inhibition was -0.54% (inactive).
For `Cc1ccc(CN2CCN(Cc3cn(C)nc3-c3ccccc3)CC2CCO)o1` (stereo not drawn), the inhibition was -3.67% (inactive).
As for `C/C(=C\C(=O)c1cccnc1)Nc1ccc(C)c(C)c1`, the inhibition was 20.1% (inactive).
In the case of `CC1=NN(C(=O)CCCc2ccccc2)C(O)(C(F)(F)F)C1` (stereo not drawn), the inhibition was -11.2% (inactive).
`NS(=O)(=O)c1ccc(Nc2nc(-c3ccccc3)cs2)cc1`: the inhibition was 81.2% (active).
For the compound `COc1ccccc1-c1cc(C(=O)NCCCn2ccnc2)no1`, the inhibition was 6.26% (inactive).
As for `CCOC(=O)C1(Cc2cccc(OC)c2)CCCN(S(=O)(=O)c2cccnc2)C1` (stereo not drawn), the inhibition was 1.74% (inactive).
`Cn1c(=O)cc(OCCCC(=O)N2CCN(Cc3ccc4c(c3)OCO4)CC2)c2ccccc21`: the inhibition is 11.9% (inactive).
Next, `CN(C)/C=C(/C(=O)c1ccccc1Cl)S(C)(=O)=O`: 3.15% (inactive); `COc1ccc(NC(=S)NC2CCS(=O)(=O)C2)cc1` (stereo not drawn): 6.02% (inactive); `COCCN(C(=S)Nc1ccccc1OC)C1CCN(C(C)C)CC1`: -1.11% (inactive).
Next, `COc1ccc(NS(=O)(=O)c2cc(NC(=O)/C=C/c3cc(OC)c(OC)c(OC)c3)ccc2N2CCCCC2)cc1`: 61.7% (active).
As for `Cc1ncoc1C(=O)N1CCCC(C(=O)c2ccc3c4c(cccc24)CC3)C1` (stereo not drawn), the inhibition was 5.73% (inactive).
In the case of `O=S(=O)(Nc1ccc2cn[nH]c2c1)c1ccccc1`, the inhibition was 6.15% (inactive).
For the compound `CSc1ccc(/C=N/N2CCN(Cc3ccccc3Cl)CC2)cc1`, the inhibition is -7.46% (inactive).
Regarding `O=C(Cc1ccccc1)NCc1ccc(F)cc1`, the inhibition is -4.83% (inactive).
Next, `O=C(CSc1ncnc2c1nnn2Cc1ccc(F)cc1)NC1CCCC1`: -6.62% (inactive).
Consider `Clc1ncn(CCOc2ccccc2)c1Cl`, for which the inhibition is -6.41% (inactive).
Consider `CCOC(=O)C(=Cc1ccccc1OC)C(=O)OCC`, for which the inhibition was 53.7% (active).
Consider `O=C(NCCOCc1ccc(Cl)cc1)c1ncn[nH]1`, for which the inhibition was 24.4% (inactive).
For the compound `CCN1CCN(CCNC(=O)c2ccc(/C=C3/Sc4ccccc4N(Cc4cccc(C)c4)C3=O)cc2)CC1`, the inhibition was 101% (active).
Consider `Cc1ccc(C(=O)NCCNC(=O)c2ccccc2)cc1`, for which the inhibition was 30.8% (inactive).
Consider `O=C(CSCc1ccc([N+](=O)[O-])cc1)NCCSCc1ccccc1`, for which the inhibition was 12.9% (inactive).
As for `Cn1c(=O)c2c(ncn2CC(=O)N2CCN(c3ccccc3)CC2)n(C)c1=O`, the inhibition was -3.01% (inactive).
`Cc1ccc(OCC(=O)Nc2ccc(S(=O)(=O)Nc3ccccn3)cc2)cc1`: the inhibition is -4.12% (inactive).
Next, `CCOC(=O)c1nc(Nc2ccc(C(=O)OC)cc2)c2ccccc2n1`: 16.3% (inactive); `Cc1cccc(C2c3[nH]c4ccccc4c3CCN2C(=O)c2cc(-c3cccn3C)n[nH]2)n1` (stereo not drawn): 70.9% (active); `CCNC(=O)COC(=O)/C=C/c1c(C)nn(Cc2cccc(OC)c2)c1Cl`: -3.81% (inactive).
For the compound `CC(=O)O[C@]1(C(C)=O)CC[C@H]2[C@@H]3C=C(C)C4=CC(=O)CC[C@]4(C)[C@H]3CC[C@@]21C`, the inhibition was 69.8% (active).
In the case of `Cn1c(-c2ccc(F)cc2)cnc1SCC(=O)NNC(=O)Cc1ccccc1`, the inhibition was 0.35% (inactive).
Under `CCOc1ccc(-c2nnc(-c3ccco3)o2)cc1` stands 2.35% (inactive); under `CCCCc1nc2ccccc2c(NC(=O)CN2CCN(C)CC2)c1CCC`, 32.8% (inactive).
For `C=CCn1c(=NC(=O)c2cccs2)sc2cc(NC(C)=O)ccc21`, the inhibition was 9.06% (inactive).
Regarding `O=C(/C=C/c1ccccc1)Oc1coc(CSc2ncccn2)cc1=O`, the inhibition was -7.34% (inactive).
Consider `Cc1cccc(NC(=S)Nc2ccc(Cl)c(Cl)c2)c1`, for which the inhibition was 33.5% (inactive).
With `O=C(NCCN1C(=O)S/C(=C\c2cccnc2)C1=O)c1cccc(OC(F)F)c1`, the inhibition is 50.6% (active).
As for `Cc1ccc(C(=O)OCC(=O)NCc2ccc3c(c2)OCO3)s1`, the inhibition is -5.96% (inactive).
Regarding `O=C(NCCCn1ccnc1)Nc1ccc(Cl)cc1Cl`, the inhibition is 0.73% (inactive).
Under `CN(C)CCOc1ccc(Cl)cc1C(C)(C)C` stands 6.15% (inactive); under `CCOc1ccc(Br)cc1S(=O)(=O)N1CCC(C(=O)O)CC1`, -5.93% (inactive); under `CCOC(=O)C1=C(C)N=c2s/c(=C\C(=O)OC)c(=O)n2C1c1ccc(OC)cc1` (stereo not drawn), 18.8% (inactive).
Next, `Cc1cc(NC(=O)/C=C/C(=O)N(c2ccccc2C)C(C(=O)NC2CCCC2)c2ccc(F)cc2)no1` (stereo not drawn): 71.3% (active); `Cc1cc(C)n(CC(=O)Nc2ccc([N+](=O)[O-])cc2)n1`: -2.52% (inactive).
Regarding `COc1ccccc1CNC(=O)c1cc(=O)c2ccccc2o1`, the inhibition is 15.9% (inactive).
`COC(=O)C1=C(C)N(c2ccc(Br)cc2)C(=O)/C1=C\c1ccco1`: the inhibition is 24.7% (inactive).

For the origin of these results see PubChem BioAssay AID1063 (University of Pittsburgh Molecular Library Screening Center, 2008).
